Source: PubChem (National Center for Advancing Translational Sciences (NCATS))
This is a sample that favours compounds with a hit; in the whole collection about 3.5% have one here.
LmPK inh = inhibitors of Leishmania mexicana pyruvate kinase. Potency, µM (titrated, usually from 57.5 µM), for inactives: at the highest dose activity change, negative = inhibition, usual class: inhibitors. hit rate 0.37% among 290,000. purified LmPK, Kinase-Glo ATP luminescence, 1 h; also: % is scaled to controls: 0 for no effect and ±100 for the full control effect
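Kinase-Glo luminescence read after 1 h RT reaction of 0.1 nM LmPK with 0.5 mM PEP and 0.1 mM ADP. Activity scaled between uninhibited and enzyme-free controls.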
TbPYK inhibitor = inhibitors of Trypanosoma brucei pyruvate kinase; hit rate 0.12% among 410,000; AID 624173; Q57TT1; Potency, µM (top dose mostly 76.8 µM), for the others: at the top dose activity, negative = inhibition, most hits filed as inhibitors; TbPYK enzyme, Kinase-Glo Plus ATP luminescence, 45 min; also: % is scaled to controls: 0 for no effect and ±100 for the full control effect; nearly all actives have a fitted effect of over 50% in size
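Luminescence from Kinase-Glo Plus, added after a 45-minute room-temperature reaction, served as the end-point read-out. The enzyme and substrate were preincubated with compound before ADP (130 uM final) initiated turnover. Concentration-effect curves came from normalized qHTS data.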
Giardia FBPA inh = inhibitors of Giardia lamblia fructose-1,6-bisphosphate aldolase; purified Giardia FBPA; Potency, µM (titrated, usually from 59.6 µM), inactives show at the top dose activity, negative = inhibition, actives largely listed as inhibitors; hit rate 0.71% among 290,000; also: % is scaled to controls: 0 for no effect and ±100 for the full control effect; nearly all actives have a fitted effect of over 55% in size
Target sequence (A8B2U2 whole entry, looked up): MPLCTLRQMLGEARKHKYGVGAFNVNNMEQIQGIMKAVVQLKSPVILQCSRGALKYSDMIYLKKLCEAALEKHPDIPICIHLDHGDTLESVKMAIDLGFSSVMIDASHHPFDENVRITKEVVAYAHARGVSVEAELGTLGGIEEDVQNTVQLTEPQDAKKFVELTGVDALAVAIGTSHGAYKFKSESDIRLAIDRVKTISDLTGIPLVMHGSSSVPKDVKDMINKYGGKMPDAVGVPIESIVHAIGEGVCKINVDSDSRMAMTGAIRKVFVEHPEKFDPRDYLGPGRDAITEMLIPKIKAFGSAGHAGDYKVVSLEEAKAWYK
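Giardia FBPA (40 nM reagent) was preincubated 10 min at RT with compound (up to 57.5 uM final), then substrate plus GAPDH/TPI/NAD/arsenate coupling system with diaphorase/resazurin was added; resorufin fluorescence (525/598 nm) was read after 20 min.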
Sm TGR block = inhibitors of Schistosoma mansoni thioredoxin glutathione reductase | Q962Y6 | purified TGR, DTNB reduction, TNB absorbance 405 nm | Potency, µM (doses to about 114 µM), for inactives: at the top dose activity change, negative = inhibition, hits mostly inhibitors | hit rate 3% among 360,000 | AID 485364; also: % is scaled to controls: 0 for no effect and ±100 for the full control effect; nearly all actives have a fitted effect of over 60% in size
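TGR 20 nM + NADPH 100 uM (dispensed conc.), cpd preinc 15 min RT; start with NADPH (500 uM addition) then DTNB (15 mM addition). Kinetic TNB absorbance, 405 nm filter. Four-parameter Hill fit across titration.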
RE007 growth inh = less growth of the S. pombe RE007 Vpr strain | S. pombe RE007 Vpr strain, BacTiter-Glo ATP luminescence, 24 h | Potency, µM (series often up to 92.2 µM), for inactives: at the top dose activity change, negative = less growth, hits mostly inhibitors | hit rate 0.21% among 360,000; active = well fitted falling curve with a large enough effect; inconclusive = small, poorly fitted or top-dose-only effect; inactive = no such curve, though single readings can be large or run the other way; also: % is scaled to controls: 0 for no effect and ±100 for the full control effect; nearly all actives have a fitted effect of over 50% in size
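Fission yeast RE007 carrying one integrated HIV-1 vpr copy, seeded at OD 0.01 in PMG+AL medium with 23 nL pinned compound. Grown 24 h at 30 degrees; viability read by BacTiter-Glo luminescence after 5 min.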
NS1 inh = blocks influenza NS1 protein function; hit rate 0.4% among 270,000; Potency, µM (top dose mostly 46.1 µM), for inactives: at the top dose activity, positive = more growth; calls by dose curve; also: actives are rising curves; nearly all actives have a fitted effect of over 50% in size
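Read-out: OD600 growth recovery of NS1-expressing budding yeast. Cells grown overnight at 30C in -URA glucose medium, washed, resuspended and diluted 1:100 in 2% galactose assay medium, pH 6.0. Same strain lacking NS1 served as positive control.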
The depositor's hits bear a star; ? = inconclusive; . = no result shown; [ ] = dose if it differs, or a comment. Unless noted, calls follow the shape of the dose curve; as a rule, active = well fitted curve in the direction sought with a large enough effect; inconclusive = small, poorly fitted or top-dose-only effect, or another doubt; inactive = no such curve, though single readings can be large; an effect the other way counts as inactive or inconclusive. Potency is read from the fitted curve at half-maximal effect.

SMILES	LmPK inh	TbPYK inhibitor	Giardia FBPA inh	Sm TGR block	RE007 growth inh	NS1 inh
CC(=O)Nc1ccc(N=NN2CCOCC2)cc1	-0.8%	-17.2%	-2.3%	8.91µM*	12.1%	.
Cc1nc2cnc(N(C)C)nc2n(-c2ccccc2)c1=O	.	.	7.2%	.	.	.
CN=c1scc(-c2ccc([N+](=O)[O-])cc2)n1/N=C/c1ccco1	0.5%	-6.4%	3.2%	-0.3%	-4.0%	1.4%
CN(C)c1ccc(/C=C2/C(=O)NC(=O)N(CCc3ccc(F)cc3)C2=O)cc1	-0.5%	-11.0%	0.0%	?	17.2%	-16.4%
Cc1cc2nc(-c3ccc(NC(=O)c4ccccc4F)cc3)oc2cc1C	.	0.0%	.	-10.5%	.	.
CCOc1ccc(CNC(=O)c2cc3cc(S(=O)(=O)N4CCCCC4)ccc3n2C)cc1	.	5.4%	.	2.8%	.	.
CC(=O)c1c(C)oc2c(Br)cc(NS(=O)(=O)c3ccc(Br)cc3)cc12	.	3.6%	.	5.62µM*	.	.
CN1c2ccccc2C(=O)N2CCc3c([nH]c4ccccc34)C21 (stereo not given)	.	.	1.8%	.	.	.
O=C(/C=C/c1ccco1)N(Cc1cccc(F)c1)C1CCS(=O)(=O)C1 (stereo not given)	-5.4%	-6.8%	.	10µM*	1.6%	11.6%
Cc1ccc(OC(=O)c2ccc(Cl)c([N+](=O)[O-])c2)cn1	-2.1%	-7.9%	-1.5%	50.1µM*	-8.4%	-33.4%
O=C(Nc1ccc(Cl)cc1)NC1CCCC1Cc1ccco1 (stereo not given)	5.5%	-2.2%	-24.6%	44.7µM*	7.3%	-83.9%
C[C@@]12CC[C@@H]3c4ccc(O)cc4CC[C@H]3[C@H]1C[C@@H](O)[C@H]2O	.	.	1.5%[21.7 µM]	.	.	.
CCOc1ccc(N(CC)S(=O)(=O)N2CCCC(C(=O)NCCc3ccccc3OC)C2)cc1 (stereo not given)	.	-2.1%	.	2.3%	.	.
Cc1noc(NS(=O)(=O)c2ccc(NC(=O)C(C)C)cc2)c1C	-6.0%	2.3%	8.8%	25.1µM*	3.1%	-5.9%
COC(=O)c1cc(S(=O)(=O)C(C)C)c(S(C)=O)s1 (stereo not given)	1.8%	2.6%	3.7%	35.5µM*	-0.7%	-0.6%
Cc1ccc(Nc2nc3ccccc3nc2Nc2c(C)n(C)n(-c3ccccc3)c2=O)cc1	-0.8%	-3.0%	-0.6%	-12.4%	-7.3%	11.3%
Cc1nc(-c2ccc(Cl)cc2)sc1CCNC(=O)C(=O)Nc1ccc2c(c1)OCO2	.	-4.2%	.	-0.4%	.	.
Cc1c(C(=O)N2CCOCC2)sc(NC(=O)CCl)c1C#N	-0.5%	-0.7%	1.0%	39.8µM*	4.4%	-2.9%
CN(CC(=O)NCc1ccc(Cl)cc1)S(=O)(=O)c1cccc2cccnc12	3.4%	3.6%	1.8%	4.2%	4.3%	-4.4%
CC(C)Oc1ccc(CNC(=O)CCCn2c(=O)c3cccn3c3cccnc32)cc1	.	6.8%	.	8.3%	.	.
CCOC(=O)Cn1c(=O)n(CC2CCCO2)c2nc(-c3ccc(OCC)cc3)nc(C(N)=O)c21 (stereo not given)	.	2.6%	.	-2.1%	.	.
CCC(=O)N1CCc2cc(S(=O)(=O)NC(CC(C)C)C(=O)NCc3ccc(C)cc3)ccc21 (stereo not given)	.	-10.3%	.	17.6%	.	.
CCOc1ccc(-n2c(=O)c3c(C)c(C(=O)N(C)C)sc3n(CC(=O)Nc3c(C)cc(C)cc3C)c2=O)cc1	.	-2.1%	.	-6.6%	.	.
COc1cc(-c2cc(OC)c3c(C)oc(C)c3c(=O)c2)ccc1OC(=O)c1ccccc1Cl	.	-17.2%	.	-16.9%	.	.
Cc1ccc(NC(=O)CSC(C)C(=O)OCC(=O)N2CCN(C(=O)c3ccco3)CC2)cc1 (stereo not given)	.	-9.1%	.	50.1µM*	1.8%	.
SMILES	LmPK inh	TbPYK inhibitor	Giardia FBPA inh	Sm TGR block	RE007 growth inh	NS1 inh
COc1ccc(OC)c(N2C(=O)NC(=O)/C(=C/c3ccc([N+](=O)[O-])s3)C2=O)c1	?	?	12.6µM*	3.98µM*	-28.9%	.
CC(NC(=O)Nc1ccc(Cl)c(Cl)c1)C(c1ccccc1)N1CCOCC1 (stereo not given)	-1.4%	1.0%	-15.1%	-1.4%	-3.3%	-31.4%
CC(=O)NCc1ccc2[nH]c(C)cc2c1	-1.5%	-5.2%	?	39.8µM*	6.1%	7.1%
Cc1noc(NS(=O)(=O)c2ccc(NC(=O)CC(C)C)cc2)c1C	-1.4%	9.7%	-3.0%	-6.2%	6.4%	2.0%
Cc1ccc(C(C[N+](=O)[O-])c2c(C)[nH]n(-c3ccccc3)c2=O)cc1 (stereo not given)	-0.2%	5.5%	?	-32.7%	20µM*	-21.2%
CCOC(=O)/C(=C/c1ccco1)NC(=O)c1ccc(Br)o1	-1.8%	-9.3%	3.1%	17.8µM*	11.5%	-1.1%
CN(c1ccccc1C(=O)NCc1ccco1)S(C)(=O)=O	2.4%	-1.2%	-11.0%	39.8µM*	0.6%	9.4%
Cc1ccccc1-c1csc(N)n1	.	6.5%	.	.	-21.8%	.
OCc1ccc(O)c2ncccc12	0.8%	-4.1%	?	22.4µM*	-13.0%	-76.9%
O=C1/C(=C/c2cccs2)COc2ccccc21	14.1µM*	-28.1%	7.6%	-4.3%	?	-8.8%
CCN1C(=O)[C@@H]2[C@@H]3CN(S(=O)(=O)c4ccc(C)cc4)[C@@H](c4ccccc4)[C@@H]3C(=O)C[C@@H]2C1=O	.	-5.1%	.	.	4.4%	.
O=C(CSc1nnc(SCc2ccccc2)s1)N/N=C/C=C/c1ccccc1[N+](=O)[O-]	-0.9%	12.7%	2.6%	6.2%	-11.8%	1.2%
O=C(O)C(Cc1ccccc1)N1C(=O)/C(=C/C=C/c2ccco2)SC1=S (stereo not given)	-6.0%	-24.8%	?	6.31µM*	-9.1%	11.8%
O=[n+]1ccn([O-])c2ccccc21	.	-3.8%	.	.	.	.
CSC1=NC(C)(C)C=C(/C=C/c2ccc(Cl)cc2)N1	4.7%	1.9%	-4.1%	5.01µM*	-13.1%	.
COc1ccccc1NC(=O)c1ccc(NC(=O)COC(=O)C(C)C)cc1	-2.5%	-1.0%	-0.6%	31.6µM*	-9.9%	-13.1%
CC(=O)COc1nc2c(c(-c3ccco3)c1C#N)CCc1ccccc1-2	-1.5%	0.9%	?	44.7µM*	3.8%	-2.9%
Cc1oc(C)c2c(=O)cc(-c3ccc4c(c3)OCO4)cc(OC(=O)c3ccccc3Br)c12	.	3.7%	.	44.7µM*	.	.
COc1ccccc1CNC(=O)C(=O)NCC(c1ccco1)S(=O)(=O)c1cccs1 (stereo not given)	.	4.8%	.	8.91µM*	.	.
Cc1ccc(CNC(=O)c2ccc(Cn3nc(C)c(Cl)c3C)o2)cc1	1.6%	4.4%	2.3%	25.1µM*	-14.7%	-198.6%
Cc1ccc(C)c(C(=O)Cn2ncc(Cl)c(Cl)c2=O)c1	-5.9%	2.0%	5.5%	50.1µM*	18.5%	2.8%
